{"source": "ChEMBL document CHEMBL3988442", "about": "“University of Dundee, Small-Polar-MMV Screening Library” (2021)", "target": "T1, Methionyl-tRNA synthetase, putative (Leishmania donovani (strain BPK282A1)) (UniProt E9BF75)", "T1 sequence (whole entry)": "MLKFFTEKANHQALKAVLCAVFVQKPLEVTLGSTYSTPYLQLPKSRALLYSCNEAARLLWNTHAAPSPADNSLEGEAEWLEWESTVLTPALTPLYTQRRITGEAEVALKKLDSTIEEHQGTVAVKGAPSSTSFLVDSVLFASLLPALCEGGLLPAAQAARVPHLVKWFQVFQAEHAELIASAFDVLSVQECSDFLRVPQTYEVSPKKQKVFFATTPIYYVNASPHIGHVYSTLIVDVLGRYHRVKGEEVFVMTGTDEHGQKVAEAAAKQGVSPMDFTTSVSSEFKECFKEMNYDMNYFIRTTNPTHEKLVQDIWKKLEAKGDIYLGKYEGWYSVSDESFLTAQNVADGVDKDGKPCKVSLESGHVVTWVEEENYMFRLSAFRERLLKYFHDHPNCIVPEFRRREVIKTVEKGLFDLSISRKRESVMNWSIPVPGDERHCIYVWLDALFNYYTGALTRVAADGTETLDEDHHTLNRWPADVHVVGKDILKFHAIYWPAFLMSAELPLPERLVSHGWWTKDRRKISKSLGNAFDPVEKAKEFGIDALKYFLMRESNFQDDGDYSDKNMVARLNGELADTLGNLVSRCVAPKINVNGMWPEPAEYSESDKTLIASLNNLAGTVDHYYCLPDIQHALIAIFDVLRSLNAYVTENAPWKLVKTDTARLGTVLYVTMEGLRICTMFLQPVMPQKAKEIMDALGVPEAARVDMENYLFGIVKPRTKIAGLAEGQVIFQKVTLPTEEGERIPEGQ", "assay": "Leishmania donovani Methionine tRNA synthetase (LdMetRS):v7. Dose response assay", "assay_type": "functional", "set-up": "conc 80 nM, time 150 minutes"}
{"smiles": "Cc1nc(N2CCN(c3ncccn3)CC2)c2c3c(sc2n1)CCC3", "values": [{"measurement": "PXC50", "setting": "MAX_EFFECT 14.75409836", "value": "< 4"}, {"measurement": "PXC50", "setting": "MAX_EFFECT 18.71657754", "value": "< 4"}]}
{"smiles": "Nc1noc2ccc(-c3cnc4ccc(NCCN5CCC(F)(F)CC5)nn34)cc12", "values": [{"measurement": "PXC50", "setting": "MAX_EFFECT 10.96491228", "value": "< 4"}, {"measurement": "PXC50", "setting": "MAX_EFFECT 13.23155216", "value": "< 4"}]}
{"smiles": "Cc1nc(NC(C)C(=O)O)c2c3c(sc2n1)CCCC3", "note": "(stereo not drawn)", "values": [{"measurement": "PXC50", "setting": "MAX_EFFECT 7.035175879", "value": "< 4"}, {"measurement": "PXC50", "setting": "MAX_EFFECT 8.5995086", "value": "< 4"}]}
{"smiles": "CC(=O)N1CCN(CC2OB(O)c3ccccc32)CC1", "note": "(stereo not drawn)", "values": [{"measurement": "PXC50", "setting": "MAX_EFFECT 12.26415094", "value": "< 4"}, {"measurement": "PXC50", "setting": "MAX_EFFECT 15.06849315", "value": "< 4"}]}
{"smiles": "Nc1noc2ccc(-c3cnc4ccc(N5CCCCC5)nn34)cc12", "values": [{"measurement": "PXC50", "setting": "BOTTOM 2.074435444, HILLSLOPE 0.92774459, MAX_EFFECT 58.33333333, TOP 100.0", "value": 4.06}, {"measurement": "PXC50", "setting": "BOTTOM -0.552717408, HILLSLOPE 0.869319648, MAX_EFFECT 51.90839695, TOP 100.0", "value": 4.01}]}
{"smiles": "Nc1cc(C(=O)O)c(Cl)cc1Cl", "values": [{"measurement": "PXC50", "setting": "MAX_EFFECT 6.695464363", "value": "< 3"}, {"measurement": "PXC50", "setting": "MAX_EFFECT 9.69581749", "value": "< 3"}]}
{"smiles": "Cc1sc2nc(-c3cccs3)nc(N(C)CC(=O)N3CCCC3)c2c1C", "values": [{"measurement": "PXC50", "setting": "MAX_EFFECT 37.40458015", "value": "< 4"}, {"measurement": "PXC50", "setting": "MAX_EFFECT 42.06549118", "value": "< 4"}]}
{"smiles": "CC(O)c1ccc(Cl)cc1Cl", "note": "(stereo not drawn)", "values": [{"measurement": "PXC50", "setting": "MAX_EFFECT 7.559395248", "value": "< 3"}, {"measurement": "PXC50", "setting": "MAX_EFFECT 15.39923954", "value": "< 3"}]}
{"smiles": "COC(=O)c1sc2nc(C)nc(N(C)Cc3cccnc3)c2c1C", "values": [{"measurement": "PXC50", "setting": "MAX_EFFECT 13.66120219", "value": "< 4"}, {"measurement": "PXC50", "setting": "MAX_EFFECT 13.90374332", "value": "< 4"}]}
{"smiles": "Cc1nc(NCCC(C)C)c2c3c(sc2n1)CCCC3", "values": [{"measurement": "PXC50", "setting": "MAX_EFFECT 30.4", "value": "< 4"}, {"measurement": "PXC50", "setting": "MAX_EFFECT 33.86243386", "value": "< 4"}]}
{"smiles": "CCc1nc(N2CCCC2C(=O)O)c2c3c(sc2n1)CCC3", "note": "(stereo not drawn)", "values": [{"measurement": "PXC50", "setting": "MAX_EFFECT 9.836065574", "value": "< 4"}, {"measurement": "PXC50", "setting": "MAX_EFFECT 11.76470588", "value": "< 4"}]}
{"smiles": "COCCN(CC1CC1)c1nc(CCN)nc2sc(C)c(C)c12", "values": [{"measurement": "PXC50", "setting": "MAX_EFFECT 32.65306122", "value": "< 4"}, {"measurement": "PXC50", "setting": "MAX_EFFECT 36.11111111", "value": "< 4"}]}
{"smiles": "O=C(c1c[nH]cn1)N1CCC(F)(F)C2(CCN(c3cccc(F)c3)C2)C1", "note": "(stereo not drawn)", "values": [{"measurement": "PXC50", "setting": "MAX_EFFECT 45.5399061", "value": "< 4"}, {"measurement": "PXC50", "setting": "MAX_EFFECT 46.11111111", "value": "< 4"}]}
{"smiles": "FC1(F)CCN(Cc2ccncc2)CC12CCN(c1cnccn1)C2", "note": "(stereo not drawn)", "values": [{"measurement": "PXC50", "setting": "MAX_EFFECT 2.721088435", "value": "< 4"}, {"measurement": "PXC50", "setting": "MAX_EFFECT 15.70093458", "value": "< 4"}]}
{"smiles": "O=C(NCC1(O)CCCCC1)c1cc(=O)c2cc(F)cc(O)c2o1", "values": [{"measurement": "PXC50", "setting": "MAX_EFFECT 3.03030303", "value": "< 4"}, {"measurement": "PXC50", "setting": "MAX_EFFECT 5.182341651", "value": "< 4"}]}
{"smiles": "O=C(NCC1CCCCC1)c1cc(=O)c2ccc(F)c(O)c2o1", "values": [{"measurement": "PXC50", "setting": "MAX_EFFECT 5.182341651", "value": "< 4"}, {"measurement": "PXC50", "setting": "MAX_EFFECT -0.4784689", "value": "< 4"}]}
{"smiles": "CCOCCN(CCOCC)c1nc(C)nc2sccc12", "values": [{"measurement": "PXC50", "setting": "MAX_EFFECT 12.27154047", "value": "< 4"}, {"measurement": "PXC50", "setting": "MAX_EFFECT 15.66579634", "value": "< 4"}]}
{"smiles": "N[C@H]1CCOc2c(Cl)cc(Cl)cc21", "values": [{"measurement": "PXC50", "setting": "MAX_EFFECT 2.517162471", "value": "< 2.7"}, {"measurement": "PXC50", "setting": "MAX_EFFECT 3.676470588", "value": "< 2.7"}]}
{"smiles": "COCCNC(=O)c1ccc2ccc(N(C)CC3CC3)n2c1", "values": [{"measurement": "PXC50", "setting": "MAX_EFFECT 29.93197279", "value": "< 4"}, {"measurement": "PXC50", "setting": "MAX_EFFECT 41.12149533", "value": "< 4"}]}
{"smiles": "Cc1nc(NC(C(=O)O)C(C)C)c2c3c(sc2n1)CCC3", "note": "(stereo not drawn)", "values": [{"measurement": "PXC50", "setting": "MAX_EFFECT 7.537688442", "value": "< 4"}, {"measurement": "PXC50", "setting": "MAX_EFFECT 7.616707617", "value": "< 4"}]}
{"smiles": "CC(C)C[C@H](N)COc1ccc(-c2ccccc2)c(F)c1", "values": [{"measurement": "PXC50", "setting": "MAX_EFFECT 23.6673774", "value": "< 4"}, {"measurement": "PXC50", "setting": "MAX_EFFECT 25.46583851", "value": "< 4"}]}
{"smiles": "CO[C@H]1[C@@H]2CC[C@H]1CN(c1nc(C)nc3sccc13)C2", "values": [{"measurement": "PXC50", "setting": "MAX_EFFECT 8.838383838", "value": "< 4"}, {"measurement": "PXC50", "setting": "MAX_EFFECT 9.693877551", "value": "< 4"}]}
{"smiles": "Cc1cc2c(N3CCCCC3)nc(-c3cccnc3)nc2s1", "values": [{"measurement": "PXC50", "setting": "MAX_EFFECT 30.15075377", "value": "< 4"}, {"measurement": "PXC50", "setting": "MAX_EFFECT 37.1007371", "value": "< 4"}]}
{"smiles": "O=C(c1cnccn1)N1CCC(F)(F)C2(CCN(c3ccccn3)C2)C1", "note": "(stereo not drawn)", "values": [{"measurement": "PXC50", "setting": "MAX_EFFECT 7.962962963", "value": "< 4"}, {"measurement": "PXC50", "setting": "MAX_EFFECT 7.981220657", "value": "< 4"}]}
{"smiles": "COCCNC(=O)c1ccc2ccc(N3CCN(CC4CC4)CC3)n2c1", "values": [{"measurement": "PXC50", "setting": "BOTTOM 5.874206897, HILLSLOPE 1.640597442, MAX_EFFECT 51.96261682, TOP 70.05301325", "value": 4.26}, {"measurement": "PXC50", "setting": "MAX_EFFECT 46.71201814", "value": "< 4"}]}
{"smiles": "Cc1nc(O)cc(C2CCN(c3nc(C)nc4sccc34)CC2)n1", "values": [{"measurement": "PXC50", "setting": "MAX_EFFECT 2.659574468", "value": "< 4"}, {"measurement": "PXC50", "setting": "MAX_EFFECT 5.699481865", "value": "< 4"}]}
{"smiles": "Nc1noc2ccc(-c3cnc4ccc(NCc5ccncc5)nn34)cc12", "values": [{"measurement": "PXC50", "setting": "MAX_EFFECT 14.75826972", "value": "< 4"}, {"measurement": "PXC50", "setting": "MAX_EFFECT 25.87719298", "value": "< 4"}]}
{"smiles": "COc1cc(C(=O)NC2CCCC2)cn2c(N3CCN(S(C)(=O)=O)CC3)ccc12", "values": [{"measurement": "PXC50", "setting": "BOTTOM 3.193013855, HILLSLOPE 0.707285439, MAX_EFFECT 58.33333333, TOP 100.0", "value": 4.17}, {"measurement": "PXC50", "setting": "BOTTOM -2.394752883, HILLSLOPE 0.813527414, MAX_EFFECT 65.35087719, TOP 100.0", "value": 4.43}]}
{"smiles": "CCNc1nc(CN2CCCCC2)nc2scc(-c3ccccc3)c12", "values": [{"measurement": "PXC50", "setting": "MAX_EFFECT 17.42424242", "value": "< 4"}, {"measurement": "PXC50", "setting": "MAX_EFFECT 18.36734694", "value": "< 4"}]}
{"smiles": "CCc1nc(NCCCC(=O)O)c2cc(CC)sc2n1", "values": [{"measurement": "PXC50", "setting": "MAX_EFFECT 11.55778894", "value": "< 4"}, {"measurement": "PXC50", "setting": "MAX_EFFECT 13.02211302", "value": "< 4"}]}
{"smiles": "O=c1cc(NCCCNC2CCOc3c(I)cc(Cl)cc32)[nH]c2ccccc12", "note": "(stereo not drawn)", "values": [{"measurement": "PXC50", "setting": "BOTTOM 0.0, HILLSLOPE 1.492515979, MAX_EFFECT 100.0, TOP 105.2364851", "value": 5.24}, {"measurement": "PXC50", "setting": "BOTTOM 6.728264836, HILLSLOPE 2.160741468, MAX_EFFECT 100.4651163, TOP 100.3878671", "value": 5.22}]}
{"smiles": "Cc1nc(N2CCCCCC2)c2ccsc2n1", "values": [{"measurement": "PXC50", "setting": "MAX_EFFECT 9.6", "value": "< 4"}, {"measurement": "PXC50", "setting": "MAX_EFFECT 10.05291005", "value": "< 4"}]}
{"smiles": "Cn1cc(CN2CCC(F)(F)C3(CCN(c4cccc(F)c4)C3)C2)cn1", "note": "(stereo not drawn)", "values": [{"measurement": "PXC50", "setting": "MAX_EFFECT 7.256235828", "value": "< 4"}, {"measurement": "PXC50", "setting": "MAX_EFFECT 17.57009346", "value": "< 4"}]}
{"smiles": "Cc1nc(N2CCCC(N)CC2)c2ccsc2n1", "note": "(stereo not drawn)", "values": [{"measurement": "PXC50", "setting": "MAX_EFFECT 0.0", "value": "< 4"}, {"measurement": "PXC50", "setting": "MAX_EFFECT 3.10880829", "value": "< 4"}]}
